Values joined by “and” are separate entries in the source; they are usually repeats but may differ in a detail not shown here. Equal entries are not always repeated. Records with an inconclusive call do not appear. A call without a number means that no potency is given here. Active and inactive are the calls of the source. Unless noted, calls come from the whole dose curve; as a rule, active = well fitted curve in the direction sought with a large enough effect in the repeat runs; inconclusive = weak or mixed curves; inactive = no such curve, though single readings can be large; an effect the other way counts as inactive or inconclusive.
Tests used:
[1] = qHTS assay to identify small molecule phospholipidosis (PLD) inducers (AID 1259344; active = well fitted curve in the direction sought with a large enough effect; an effect the other way counts as inactive or inconclusive)
How it was run: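 HepG2 cells on collagen I, attached 4 h at 37 C, were co-treated with compound and LipidTOX Red dye for 24 h at 37 C, then fixed with paraformaldehyde plus Hoechst 33342 and imaged by high-content microscopy for phospholipid accumulation.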

[2] = qHTS assay to identify small molecule HDAC inhibitors (AID 1259364); note: potency is the fitted concentration of half-maximal effect;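 note: wild-type HCT-116 cells with endogenous class I/II HDAC activity; nearly all actives have a fitted effect of over 45% in size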
How it was run: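 Read-out: luminescence of HDAC-Glo I/II reagent, 30 min RT, reflecting class I/II deacetylase activity in whole HCT-116 cells pre-exposed 2 h to DMSO-dissolved compounds.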

[3] = qHTS assay to identify small molecule HDAC inhibitors - cell viability counter screen (AID 1259365); note: series mostly up to about 92 µM; nearly all actives have a fitted effect of over 50% in size
How it was run: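 To flag cytotoxic hits, 1,500 wild-type HCT-116 cells per well, plated the day before, receive test compounds for 2hr at 37 C before CellTiter-Glo reagent and a luminescence read.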

[4] = qHTS assay to identify small molecule agonists of the sonic hedgehog signaling (Shh) pathway - cell viability counter screen (AID 1259366); note: nearly all actives have a fitted effect of over 50% in size
How it was run: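 Fluorescence from CellTiter-Fluor reports live cells in this counter screen. NIH/3T3-derived Gli1-Luc reporter cells receive test compounds for 24hr at 37C; reagent goes in at 23hr.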

[5] = qHTS assay to identify small molecule antagonists of the sonic hedgehog signaling (Shh) pathway - cell viability counter screen (AID 1259367); note: nearly all actives have a fitted effect of over 55% in size
How it was run: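 NIH/3T3-derived Gli1-Luc reporter cells (2,000 per well) rested 4 hr at 37 C, then received DMSO compounds plus conditioned medium. After 23 hr of treatment, CellTiter-Fluor was added for 1 hr at 37C and fluorescence read.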

[6] = qHTS assay to identify small molecule agonists of the sonic hedgehog signaling (Shh) pathway (AID 1259368; calls by dose curve;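 note: NIH/3T3-derived 3T3Gli1-Luc cells carrying a stable Gli1-driven firefly luciferase reporter; series mostly up to about 92 µM; nearly all actives have a fitted effect of over 15% in size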)
How it was run: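 A Gli1 transcriptional response element controlled firefly luciferase in 3T3Gli1-Luc cells. Compounds and a positive control were added 4 hr after plating, and cells were incubated a further 24 hr at 37 C before luminescence detection.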

[7] = qHTS assay to identify small molecule antagonists of the sonic hedgehog signaling (Shh) pathway (AID 1259369; calls by dose curve; note: nearly all actives have a fitted effect of over 45% in size; note: potency is the fitted concentration of half-maximal effect)
How it was run: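 For antagonist detection, the reporter line received test compounds together with conditioned medium, incubated 24hr at 37 C, 5% CO2, then luminescence was recorded following 30min room-temperature luciferase reagent incubation.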

[8] = biological target: Estrogen receptor beta (Homo sapiens) (UniProt Q92731); assay: qHTS assay to identify small molecule agonists of the estrogen receptor beta (ER-beta) signaling pathway (AID 1259377; active = well fitted activation curve with a large enough effect in the signal ratio in the repeat runs, not every such curve was filed as active; the % refers to the signal ratio)
Estrogen receptor beta (Homo sapiens), sequence (Q92731 whole entry, looked up): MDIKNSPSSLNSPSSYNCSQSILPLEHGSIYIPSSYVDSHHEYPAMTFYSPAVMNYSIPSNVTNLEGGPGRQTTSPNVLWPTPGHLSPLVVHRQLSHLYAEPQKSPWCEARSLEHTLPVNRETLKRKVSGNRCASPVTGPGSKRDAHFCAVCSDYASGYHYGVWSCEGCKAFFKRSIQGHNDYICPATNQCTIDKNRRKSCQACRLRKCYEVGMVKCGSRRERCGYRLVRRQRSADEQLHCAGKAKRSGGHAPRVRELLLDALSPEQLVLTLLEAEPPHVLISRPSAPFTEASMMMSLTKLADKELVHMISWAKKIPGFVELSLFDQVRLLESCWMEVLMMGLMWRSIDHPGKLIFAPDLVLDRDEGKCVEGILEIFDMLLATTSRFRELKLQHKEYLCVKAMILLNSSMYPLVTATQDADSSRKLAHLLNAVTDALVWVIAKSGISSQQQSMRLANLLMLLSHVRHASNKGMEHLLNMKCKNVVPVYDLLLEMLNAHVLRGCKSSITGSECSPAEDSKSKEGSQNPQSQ
How it was run: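 Screening used GripTite ER-beta-UAS-bla cells held in 2% charcoal-stripped FBS medium. After overnight (16 hr) compound incubation at 37C, beta-lactamase activity was detected with a FRET substrate by fluorescence.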

[9] = biological target: Estrogen receptor beta (Homo sapiens) (UniProt Q92731); assay: qHTS assay to identify small molecule antagonists of the estrogen receptor beta (ER-beta) signaling pathway (AID 1259378; active = well fitted inhibition curve with a large enough effect in the signal ratio in the repeat runs, not every such curve was filed as active; the % refers to the signal ratio)
How it was run: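 ER-beta-UAS-bla HEK293T (GripTite) cells in 2% charcoal-stripped FBS medium were preincubated 6 hr at 37C, dosed with compound, then stimulated with 1 nM E2 (final) for 16 hr; beta-lactamase reporter read by B/G FRET fluorescence after 2 hr substrate loading.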

[10] = qHTS assay to identify small molecule agonists of the androgen receptor (AR) signaling pathway in the presence of an antagonist - cell viability counter screen (AID 1259379);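 note: MDA-kb2 human breast cancer cells carrying an MMTV luciferase reporter; series mostly up to about 92 µM; nearly all actives have a fitted effect of over 25% in size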
How it was run: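 Seed MDA-kb2 at 3,000 cells/well; incubate 5 hr, 37C, 0% CO2. Add nilutamide to 3.0uM final, then pin compounds at 15 concentrations. Incubate 16 hr. Add CellTiter-Fluor at 15 hr, read fluorescence after 1 hr.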

[11] = qHTS assay to identify small molecule agonists of the estrogen receptor beta (ER-beta) signaling pathway - cell viability counter screen (AID 1259380); note: nearly all actives have a fitted effect of over 30% in size
How it was run: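 CellTiter-Glo read, 30 min RT, same wells as bla assay; cells ER-beta-UAS-bla HEK293T; 16 hr compound, 37C; medium 2% charcoal-stripped FBS.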

[12] = qHTS assay to identify small molecule antagonists of the estrogen receptor beta (ER-beta) signaling pathway - cell viability counter screen (AID 1259382); note: series mostly up to about 92 µM; nearly all actives have a fitted effect of over 55% in size
How it was run: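 In this multiplexed counter screen, cells were seeded at 2,000 per well in medium with 2% charcoal-stripped FBS and incubated 6 hr before compound and 1nM final E2 were added. Sixteen hours later, ATP-based luminescence reported viability.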

[13] = biological target: Thyrotropin receptor (Homo sapiens) (UniProt P16473); assay: qHTS assay to identify small molecule antagonists of the thyroid stimulating hormone receptor (TSHR) signaling pathway (AID 1259385; calls by dose curve; note: nearly all actives have a fitted effect of over 20% in size)
Thyrotropin receptor (Homo sapiens), sequence (P16473 whole entry, looked up): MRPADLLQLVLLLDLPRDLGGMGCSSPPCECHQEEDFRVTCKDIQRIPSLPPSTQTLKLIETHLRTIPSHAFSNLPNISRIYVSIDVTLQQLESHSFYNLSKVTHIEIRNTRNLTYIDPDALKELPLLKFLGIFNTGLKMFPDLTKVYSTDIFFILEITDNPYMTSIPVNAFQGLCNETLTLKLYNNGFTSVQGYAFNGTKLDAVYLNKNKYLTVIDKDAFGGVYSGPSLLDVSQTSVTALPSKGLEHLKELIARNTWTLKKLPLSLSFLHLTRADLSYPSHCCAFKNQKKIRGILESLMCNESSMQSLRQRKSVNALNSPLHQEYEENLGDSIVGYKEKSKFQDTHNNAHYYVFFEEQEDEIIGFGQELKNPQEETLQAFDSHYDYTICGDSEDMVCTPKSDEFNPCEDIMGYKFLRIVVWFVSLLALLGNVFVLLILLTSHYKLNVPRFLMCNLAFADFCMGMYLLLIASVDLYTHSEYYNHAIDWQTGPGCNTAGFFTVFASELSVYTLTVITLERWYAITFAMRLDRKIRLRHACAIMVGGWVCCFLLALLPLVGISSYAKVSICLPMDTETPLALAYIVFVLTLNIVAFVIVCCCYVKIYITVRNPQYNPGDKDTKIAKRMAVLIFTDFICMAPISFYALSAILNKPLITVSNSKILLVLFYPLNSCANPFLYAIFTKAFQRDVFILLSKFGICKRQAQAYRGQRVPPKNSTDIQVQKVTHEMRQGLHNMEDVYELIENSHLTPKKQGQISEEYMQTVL
How it was run: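 TSHR-HEK293 cells were plated and held 18 h at 37C/5% CO2, then given compound plus Ro20-1724 and stimulated with TSH at 1.5 ng/mL final. After 30 min at room temperature, cAMP was detected with cAMP-d2/anti-cAMP-cryptate (1 h) by fluorescence.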

[14] = qHTS assay to identify small molecule agonists of the estrogen receptor alpha (ER-alpha) signaling pathway in the presence of an antagonist - cell viability counter screen (AID 1259386);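 note: series mostly up to about 92 µM; cells exposed to compounds for 22 h at 37 °C before the viability read; nearly all actives have a fitted effect of over 30% in size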
How it was run: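 Viability counter screen using VM7Luc4E2 (full-length ER-alpha, four ERE-luciferase). The cells were treated with compounds alongside ICI-182,780 10.0nM for 22hr, and live-cell protease fluorescence was quantified with CellTiter-Fluor.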

[15] = biological target: Progesterone receptor (Homo sapiens) (UniProt P06401); assay: qHTS assay to identify small molecule agonists of the progesterone receptor (PR) signaling pathway (AID 1346784; calls by dose curve; note: nearly all actives have a fitted effect of over 30% in size)
Progesterone receptor (Homo sapiens), sequence (P06401 whole entry, looked up): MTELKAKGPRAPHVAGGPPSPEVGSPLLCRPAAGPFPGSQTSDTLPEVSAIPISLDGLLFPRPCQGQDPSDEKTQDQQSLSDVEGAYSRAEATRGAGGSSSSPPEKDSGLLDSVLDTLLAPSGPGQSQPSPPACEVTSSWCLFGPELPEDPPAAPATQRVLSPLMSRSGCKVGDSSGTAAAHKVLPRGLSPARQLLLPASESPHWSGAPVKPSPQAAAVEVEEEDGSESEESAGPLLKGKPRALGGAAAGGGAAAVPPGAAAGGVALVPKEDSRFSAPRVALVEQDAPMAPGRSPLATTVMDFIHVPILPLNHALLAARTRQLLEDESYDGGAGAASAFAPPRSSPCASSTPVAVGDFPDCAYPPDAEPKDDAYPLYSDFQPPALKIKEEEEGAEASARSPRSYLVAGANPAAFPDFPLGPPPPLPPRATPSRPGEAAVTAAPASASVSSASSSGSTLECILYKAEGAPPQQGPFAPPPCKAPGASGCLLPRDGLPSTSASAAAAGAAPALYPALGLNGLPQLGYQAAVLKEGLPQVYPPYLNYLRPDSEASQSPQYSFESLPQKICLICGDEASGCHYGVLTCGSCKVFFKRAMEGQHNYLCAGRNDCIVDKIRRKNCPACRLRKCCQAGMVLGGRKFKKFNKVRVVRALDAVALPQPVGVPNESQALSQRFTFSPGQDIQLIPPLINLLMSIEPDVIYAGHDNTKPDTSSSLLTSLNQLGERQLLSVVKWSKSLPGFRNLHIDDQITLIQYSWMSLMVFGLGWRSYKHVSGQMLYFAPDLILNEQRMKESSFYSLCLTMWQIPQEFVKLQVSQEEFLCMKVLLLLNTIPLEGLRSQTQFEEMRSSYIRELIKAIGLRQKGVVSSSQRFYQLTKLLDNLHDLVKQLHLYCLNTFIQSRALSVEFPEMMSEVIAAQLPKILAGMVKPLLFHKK
How it was run: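 Seed PR-UAS-bla HEK 293T cells (2% charcoal-stripped FBS), incubate 6 hr at 37C; add compounds in DMSO, 16 hr at 37C; add LiveBLAzer B/G substrate, 2 hr RT; read fluorescence intensity.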

[16] = biological target: Progesterone receptor (Homo sapiens) (UniProt P06401); assay: qHTS assay to identify small molecule antagonists of the progesterone receptor (PR) signaling pathway (AID 1346795; active = well fitted inhibition curve with a large enough effect in the signal ratio in the repeat runs, not every such curve was filed as active; the % refers to the signal ratio)
How it was run: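 Screening used a GripTite HEK293T line with PR-responsive UAS-beta-lactamase. Cells were challenged with compound in the presence of 1 nM R5020 final for 16 hr at 37C; B/G FRET substrate, 2 hr room temperature, fluorescence.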

[17] = qHTS assay to identify small molecule antagonists of the progesterone receptor (PR) signaling pathway - cell viability counter screen (AID 1346798); note: series mostly up to about 92 µM; nearly all actives have a fitted effect of over 50% in size
How it was run: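 Measures cytotoxicity in parallel with the PR antagonist reporter read: HEK293T PR-UAS-bla cells get compound and R5020 for 16 hr, and remaining viable cells are quantified by CellTiter-Glo luminescence.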

[18] = biological target: Estrogen receptor (Homo sapiens) (UniProt P03372); assay: qHTS assay to identify small molecule agonists of the estrogen receptor alpha (ER-alpha) signaling pathway in the presence of an antagonist (AID 1259383; calls by dose curve; note: top concentration of the series differs between compounds; nearly all actives have a fitted effect of over 15% in size)
Estrogen receptor (Homo sapiens), sequence (P03372 whole entry, looked up): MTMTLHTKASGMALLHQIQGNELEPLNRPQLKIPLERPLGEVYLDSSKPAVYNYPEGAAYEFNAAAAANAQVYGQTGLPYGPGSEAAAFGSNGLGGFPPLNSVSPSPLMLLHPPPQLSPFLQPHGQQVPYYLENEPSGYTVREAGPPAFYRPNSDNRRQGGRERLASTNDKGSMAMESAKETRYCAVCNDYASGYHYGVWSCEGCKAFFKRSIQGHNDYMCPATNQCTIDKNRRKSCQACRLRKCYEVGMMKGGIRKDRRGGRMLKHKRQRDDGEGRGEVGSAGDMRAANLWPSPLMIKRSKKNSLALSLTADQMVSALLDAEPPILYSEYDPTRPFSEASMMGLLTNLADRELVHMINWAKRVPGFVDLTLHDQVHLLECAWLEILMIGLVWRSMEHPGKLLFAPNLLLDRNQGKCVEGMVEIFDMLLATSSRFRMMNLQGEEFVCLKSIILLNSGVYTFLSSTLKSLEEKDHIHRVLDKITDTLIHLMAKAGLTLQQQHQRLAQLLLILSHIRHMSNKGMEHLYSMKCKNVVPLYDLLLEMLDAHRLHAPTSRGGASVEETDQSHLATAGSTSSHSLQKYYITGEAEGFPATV
How it was run: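 Stably transfected VM7Luc4E2 reporter cells, kept 5 days in charcoal-stripped serum, received ICI-182,780 at 10.0nM final before compound addition. Following 22hr incubation at 37C and 5% CO2, luciferase signal was read by luminescence.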

[19] = qHTS assay to identify small molecule agonists or antagonists of the thyroid stimulating hormone receptor (TSHR) signaling pathway - wild type cell line counter screen (AID 1259384; calls by dose curve)
How it was run: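 Wild-type HEK293 cells were plated 18 h at 37 C/5% CO2, pin-dosed with compound plus Ro20-1724 medium, held 30 min at room temperature, then given cAMP-d2 and anti-cAMP-cryptate; fluorescence was read after 1 h. Fifteen concentrations, triplicate.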

Row | Structure (SMILES) | outcome [1] | Potency [2] | outcome [3] | Potency [4] | Potency [5] | outcome [6] | Potency [7] | Potency [8] | outcome [9] | outcome [10] | Potency [11] | Potency [12] | Potency [13] | outcome [14] | outcome [15] | Potency [16] | Potency [17] | Potency [18] | outcome [19]
1 | Clc1ccccc1Cl | inactive | inactive | inactive | inactive | inactive | inactive | inactive | inactive | inactive | inactive | inactive | inactive | inactive | inactive | inactive | inactive | inactive |  | 
2 | CN(C)CCO | inactive | inactive | inactive | inactive | inactive | inactive | inactive | inactive | inactive | inactive | inactive | inactive | inactive | inactive | inactive | inactive |  | inactive | inactive
3 | Cc1ccc([N+](=O)[O-])cc1C |  | inactive | inactive | inactive | inactive | inactive | inactive | inactive | inactive | inactive | inactive | inactive | inactive | inactive | inactive | inactive | inactive | inactive | inactive
4 | O=NN1CCCCCCC1 |  | inactive | inactive | inactive | inactive | inactive | inactive |  |  | inactive | inactive | inactive | inactive | inactive | inactive | inactive |  | inactive | inactive
5 | CCc1cccc(C)c1N(C(=O)CCl)C(C)COC (stereo unspecified) |  | inactive | inactive | inactive | inactive | inactive | inactive | inactive |  | inactive | inactive | inactive | inactive | inactive | inactive |  |  |  | inactive
6 | CC(C)C#N |  | inactive | inactive | inactive | inactive | inactive | inactive |  |  | inactive | inactive | inactive | inactive | inactive | inactive | inactive | inactive |  | 
7 | CC(C)OC(=O)Nc1ccccc1 |  | 27.4 µM (active) and 24.3 µM (active) | inactive | inactive | inactive | inactive | inactive |  |  | inactive | inactive | inactive | inactive | inactive | inactive | inactive |  | inactive | inactive
8 | C1CC2OC2CC1C1CO1 (stereo unspecified) |  | inactive | inactive | inactive | inactive | inactive | inactive | inactive | inactive | inactive | inactive | inactive | inactive | inactive | inactive | inactive |  | inactive | 
9 | CN=C=S |  | inactive | inactive | inactive | inactive | inactive | 2.19 µM (active) |  |  | inactive | inactive | inactive | inactive | inactive | inactive | inactive |  | inactive | 

From PubChem BioAssay (Tox21)
